Here are results for 14 compounds from PubChem BioAssay (EPA / NIEHS).

Each structure is given as a SMILES string. Records with an inconclusive call do not appear. Where a structure was tested more than once in an assay, its records may differ in their call. Calls of active or inactive are those of the source. How the source made its calls, unless noted: active means hit-call score of the fitted dose curve at least 0.9, where 1 is the maximum; inconclusive means response in the unintended direction; inactive means score below 0.9.

Experiment [1] is described as follows: CPHEA_Stoker_NIS_Cytotoxicity: Cytotoxicity Assessment for CPHEA's Radioactive Iodide Uptake (RAIU) Assay for Sodium/Iodide Symporter (NIS) Inhibition, Stoker and Laws Labs (AID 2283897).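 On AC50: active means loss of ATP signal versus DMSO meaning cytotoxicity.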 Put shortly:
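CellTiter-Glo ATP luminescence gauged viability in HEK293T cells expressing human NIS after 2 h chemical exposure. Concentrations ran 0.001–100 uM in 0.5% DMSO; DMSO served as baseline for the loss-of-signal fit.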

Experiment [2] relates to turtle Thyroid Hormone Receptor, alpha (TRa), gene 101949057. The experiment in a line: ATG_trTRa_XSP2: Attagene TRANS-FACTORIAL Multi-Species (XSP1) HepG2 Assay for turtle Thyroid Hormone Receptor, alpha (TRa) (AID 2283834).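 Further: hits raise reporter mRNA over the DMSO baseline so AC50 marks activators.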 Put shortly:
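Turtle TRa-Gal4 chimera activity in transfected human HepG2 cells: reporter transcripts quantified by RT-PCR, 6-FAM labelling and capillary electrophoresis 24 h post-dosing; positive direction versus DMSO, medium containing 3 nM 6-alpha-fluorotestosterone and 1.5 nM norgestrel.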

Experiment [3] in a line: ATG_M_61_XSP2: Attagene TRANS-FACTORIAL Multi-Species (XSP2) HepG2 Assay for M61 Transcription Factor (Internal Marker) (AID 2283835; active means hit-call score of the fitted dose curve at least 0.9, where 1 is the maximum; inactive means score below 0.9;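 further: reporter mRNA of an internal background marker read by RT-PCR and capillary electrophoresis; active means a rise in signal above the DMSO baseline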). A digest of the protocol:
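Transient MRTU transfection of human HepG2; 24 h chemical dosing with 3 nM 6-alpha-fluorotestosterone + 1.5 nM norgestrel added for AR stimulation. RNA isolated, RT, PCR, FAM-labelled, HpaI cut, CE read. Positive direction vs DMSO.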

Experiment [4] deals with zebrafish Thyroid Hormone Receptor beta (TRb), thrb (gene 30607) (UniProt Q9PVE4). Briefly: ATG_zfTRb_XSP2: Attagene TRANS-FACTORIAL Multi-Species (XSP1) HepG2 Assay for zebrafish Thyroid Hormone Receptor beta (TRb) (AID 2283836). Put shortly:
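Transfect HepG2 with multiple reporter transcription units, dose chemical, incubate 24 h. Isolate RNA, reverse-transcribe, amplify and fluorescently label reporter sequences, digest with HpaI, then resolve by capillary electrophoresis. Positive direction fitted against DMSO.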

Experiment [5] is described as follows: ATG_XTT_Cytotoxicity_XSP2: Cytotoxicity Assessment in the Attagene TRANS-FACTORIAL Multi-Species (XSP2) HepG2 Assay (AID 2283837). The method, then:
ATG_XSP2_XTT_Cytotoxicity_multi-species is a cell-based, single-readout assay that uses HepG2, a human liver cell line, with measurements taken at 24 hours after chemical dosing in a 24-well plate.ATG_XTT_Cytotoxicity_XSP2 is an assay component measured from the ATG_XSP2_XTT_Cytotoxicity_multi-species assay. It is designed to make measurements of cell number, a form of viability reporter, as detected with fluorescence intensity signals by XTT cytotoxicity assay technology.Data from the assay component ATG_XTT_Cytotoxicity_XSP2 was analyzed into 1 assay endpoint. This assay endpoint, ATG_XTT_Cytotoxicity_XSP2, was analyzed in the positive analysis fitting direction relative to DMSO as the negative control and baseline of activity. Using a type of viability reporter, loss-of-signal activity can be used to understand changes in the viability. Furthermore, this assay endpoint can be referred to as a primary readout, because the performed assay has only produced 1 assay endpoint. To generalize the intended target to other relatable targets, this assay endpoint is annotated to the cell cycle intended target family, where the subfamily is cytotoxicity.
Human liver HepG2 cells are transiently transfected with multiple reporter transcription units (MRTUs) in 6-well plates using FuGene 6 reagent (Roche; 3 ml FuGene/1 mg DNA). The MRTU constructs are regulated by a cis-regulating element (promoter). […] A major difference between the CIS and TRANS system is that in CIS activities of endogenous TFs are measured, whereas the TRANS assay evaluates changes in activities of exogenous, chimeric NR-Gal4 proteins. […] At the end of 24 hour incubation, total RNA was isolated using TriZol reagent (Invitrogen). The isolated RNA is then reverse-transcribed using oligo(dT) primer and Mo-MLV reverse transcriptase (Invitrogen) with DNAse I (Ambion) treatment for 30 min. The one-tenth of the produced cDNA was amplified by PCR using Taq DNA polymerase (Invitrogen) and two reporter sequence-specific primers. The PCR products were fluorescently labeled by primer extension with 6-arboxyfluorescein (6-FAM) 5'-labeled reporter sequence-specific primer (2 min at 95 C, 20 s at 68 C and 10 min at 72 C) and these products were digested with 5U of HpaI (New England Biolabs) for 2h at 37 C. The fragments were purified using Qiaquick PCR columns (Qiagen), analyzed on an ABI 3130xL genetic analyzer (Applied Biosystems) with peak positions identified by using a set of X-rhodamine (ROX)-labeled MapMarker1000 molecular weight standards (BioVentures). The raw capillary electrophoresis data was processed using Attagraph software (Attagene).

Experiment [6] concerns the target human Thyroid hormone Receptor alpha (TRa), THRA (gene 7067) (UniProt P10827). The experiment in a line: ATG_hTRa_XSP2: Attagene TRANS-FACTORIAL Multi-Species (XSP2) HepG2 Assay for human Thyroid hormone Receptor alpha (TRa) (AID 2283838). A digest of the protocol:
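Reporter transcripts were read by RT-PCR with fluorescent primer extension, HpaI digestion and capillary electrophoresis. These came from HepG2 cells carrying multiplexed TRa-Gal4 TRANS constructs, harvested 24 hours after dosing. The medium also held 6-alpha-fluorotestosterone (3 nM) and norgestrel (1.5 nM), and increases were fitted against DMSO.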

In experiment [7] the target is frog Thyroid hormone Receptor alpha (TRa), thra-a (gene 397942) (UniProt P15204). The experiment in a line: ATG_frTRa_XSP2: Attagene TRANS-FACTORIAL Multi-Species (XSP2) HepG2 Assay for frog Thyroid hormone Receptor alpha (TRa) (AID 2283839). Put shortly: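 Reporter transcripts were measured by RT-PCR with capillary electrophoresis after 24 h dosing of HepG2 carrying transiently transfected multi-reporter units, including a chimeric frog TRa-GAL4 construct. Activity was taken as increase over DMSO vehicle.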
Chain of frog Thyroid hormone Receptor alpha (TRa), thra-a (gene 397942) (P15204 whole entry, looked up, the tested form may be a part): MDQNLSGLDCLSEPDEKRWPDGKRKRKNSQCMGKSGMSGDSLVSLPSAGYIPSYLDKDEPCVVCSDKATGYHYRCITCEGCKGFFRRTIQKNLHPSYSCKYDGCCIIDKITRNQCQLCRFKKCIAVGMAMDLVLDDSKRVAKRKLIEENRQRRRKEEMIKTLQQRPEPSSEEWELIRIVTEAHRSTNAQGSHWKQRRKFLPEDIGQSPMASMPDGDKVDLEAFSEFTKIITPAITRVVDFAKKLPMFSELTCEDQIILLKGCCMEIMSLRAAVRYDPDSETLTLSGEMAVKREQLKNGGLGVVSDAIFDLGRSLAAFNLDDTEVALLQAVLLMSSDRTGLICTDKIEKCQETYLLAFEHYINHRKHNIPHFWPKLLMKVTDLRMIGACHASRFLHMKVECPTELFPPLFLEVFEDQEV

Experiment [8] relates to Sodium/Iodide Symporter (NIS), SLC5A5 (gene 6528). The experiment in a line: CPHEA_Stoker_NIS_Inhibition_RAIU: CPHEA's Radioactive Iodide Uptake (RAIU) Assay for Sodium/Iodide Symporter (NIS) Inhibition, Stoker and Laws Labs (AID 2283841). A digest of the protocol:
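Iodide uptake read as CPM of intracellular 125I (final 329 pM) after 2 h room-temperature exposure in HEPES-buffered HBSS, pH 7.4. Human NIS-expressing HEK293T cells; six concentrations 0.001–100 uM, 0.5% DMSO, normalised to DMSO wells.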

The target of experiment [9] is human Thyroid hormone Receptor beta (TRb), THRB (gene 7068) (UniProt P10828). The experiment in a line: ATG_hTRb_XSP2: Attagene TRANS-FACTORIAL Multi-Species (XSP2) HepG2 Assay for human Thyroid hormone Receptor beta (TRb) (AID 2283840).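 Further: actives raise reporter mRNA so potency reflects agonist-like gain of signal.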 Put shortly:
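Activity of exogenous human TRb–Gal4 fusion measured by reporter mRNA from RT-PCR and capillary electrophoresis, 24 h after dosing transfected HepG2. 6-alpha-fluorotestosterone (3 nM) and norgestrel (1.5 nM) present. Gain-of-signal fit relative to DMSO.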

Chain of human Thyroid hormone Receptor beta (TRb), THRB (gene 7068) (P10828 whole entry, looked up, the tested form may be a part): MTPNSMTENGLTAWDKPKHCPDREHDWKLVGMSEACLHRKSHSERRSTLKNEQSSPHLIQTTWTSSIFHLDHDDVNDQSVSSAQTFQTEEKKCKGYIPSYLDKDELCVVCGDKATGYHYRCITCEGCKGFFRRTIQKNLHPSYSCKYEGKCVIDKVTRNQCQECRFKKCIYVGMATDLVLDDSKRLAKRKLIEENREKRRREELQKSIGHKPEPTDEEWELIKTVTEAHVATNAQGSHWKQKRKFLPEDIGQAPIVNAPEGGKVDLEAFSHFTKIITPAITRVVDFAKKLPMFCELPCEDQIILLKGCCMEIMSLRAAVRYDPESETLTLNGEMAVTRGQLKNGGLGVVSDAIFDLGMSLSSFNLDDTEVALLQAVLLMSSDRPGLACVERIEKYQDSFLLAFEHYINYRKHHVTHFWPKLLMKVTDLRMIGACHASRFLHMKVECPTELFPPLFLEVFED
Chain of zebrafish Thyroid Hormone Receptor beta (TRb), thrb (gene 30607) (Q9PVE4 whole entry, looked up): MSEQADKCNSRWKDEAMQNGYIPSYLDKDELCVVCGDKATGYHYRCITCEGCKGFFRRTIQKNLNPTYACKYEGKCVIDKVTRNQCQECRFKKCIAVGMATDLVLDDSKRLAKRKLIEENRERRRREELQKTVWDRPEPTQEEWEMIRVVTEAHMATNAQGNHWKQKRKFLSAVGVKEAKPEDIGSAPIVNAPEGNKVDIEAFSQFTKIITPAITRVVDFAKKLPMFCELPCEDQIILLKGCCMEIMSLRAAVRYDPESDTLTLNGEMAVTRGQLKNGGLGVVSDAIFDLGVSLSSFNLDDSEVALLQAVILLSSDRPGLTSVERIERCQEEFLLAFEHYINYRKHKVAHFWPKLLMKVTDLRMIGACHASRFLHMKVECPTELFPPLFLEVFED
Chain of human Thyroid hormone Receptor alpha (TRa), THRA (gene 7067) (P10827 whole entry, looked up, the tested form may be a part): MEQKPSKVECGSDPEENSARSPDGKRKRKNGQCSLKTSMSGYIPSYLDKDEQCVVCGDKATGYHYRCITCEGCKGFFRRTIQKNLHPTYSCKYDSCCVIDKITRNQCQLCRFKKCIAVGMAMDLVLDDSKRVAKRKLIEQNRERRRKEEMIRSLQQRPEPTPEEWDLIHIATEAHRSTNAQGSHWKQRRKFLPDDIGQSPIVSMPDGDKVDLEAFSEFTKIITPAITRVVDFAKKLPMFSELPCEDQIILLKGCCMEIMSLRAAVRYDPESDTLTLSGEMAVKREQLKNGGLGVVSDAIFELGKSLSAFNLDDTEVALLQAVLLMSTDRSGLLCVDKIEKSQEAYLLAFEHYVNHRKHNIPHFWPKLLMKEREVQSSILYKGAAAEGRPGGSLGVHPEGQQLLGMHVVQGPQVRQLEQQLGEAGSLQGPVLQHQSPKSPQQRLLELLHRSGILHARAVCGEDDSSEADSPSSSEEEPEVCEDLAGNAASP

With `O=C(c1ccc(OCCN2CCCCC2)cc1)c1c(-c2ccc(O)cc2)sc2cc(O)ccc12`, the AC50 in [1] is 9.92 µM (active).
For the compound `CC(C)(C)c1ccc(S)cc1`, the call in experiment [2], in [3], in [4], in experiment [5], in [6] and in experiment [7] was inactive.
For the compound `O=C(OCc1ccccc1)c1ccccc1O`, in [8], the AC50 is 9.92 µM (active). For the same compound, the result in experiment [1] was inactive.
Take `CC/C(=C(\c1ccccc1)c1ccc(OCCN(C)C)cc1)c1ccccc1`: the compound was called inactive in experiment [3], in [4], in [7], in experiment [9], in [8] and in experiment [1]. Besides, in experiment [1], the AC50 is 36.2 µM (active).
On to `CCCCCCCCOS(=O)(=O)O`, for which the result in [1] was inactive.
With `c1ccc(Cc2ccccc2)cc1`, the result in experiment [8] and in experiment [1] was inactive.
As for `CCC(C)COC(=O)CC(C)C` (stereo not given), the outcome in [8] was inactive.
`CCCCCC(=O)O[C@]1(C(C)=O)CC[C@H]2[C@@H]3CCC4=CC(=O)CC[C@]4(C)[C@H]3CC[C@@]21C`: the outcome in experiment [3], in [4], in [5], in experiment [9], in [8] and in experiment [1] was inactive.
Turning to `O=S(=O)(O)C(F)(F)C(F)(F)OC(F)(F)C(F)(F)F`, the outcome in experiment [8] was inactive.
On to `COC(=O)C(C)Oc1ccc(Oc2ncc(C(F)(F)F)cc2Cl)cc1` (stereo not given), for which the result in experiment [8] and in experiment [1] was inactive.
As for `O=C(O)C(F)(F)C(F)(F)C(F)(F)C(F)(F)C(F)(F)C(F)(F)C(F)(F)C(F)F`, the AC50 in experiment [8] is 18.4 µM (active).
With `CC(=O)C1=C(C)[C@@H]2C[C@@]3(C1)[C@H](C)CC[C@H]3C2(C)C`, the outcome in experiment [8] and in [1] was inactive.
Consider `CCCCCCOc1ccc(O)cc1`, for which the result in experiment [8] and in experiment [1] was inactive.
As to `C#C[C@]1(O)CC[C@H]2[C@@H]3CCc4cc(O)ccc4[C@H]3CC[C@@]21C`, the result in experiment [2], in [3], in experiment [4], in [8] and in experiment [1] was inactive. In addition, the AC50 in experiment [9] is 26.2 nM (active).

The term AC50 denotes the midpoint of the concentration-response curve, whichever way the signal moves.
